Common to all, as to settings: concentration: 10 µM; 24 h
Assay [1] deals with HCC1569. As to the kind of experiment: cell number relative to DMSO (% of DMSO); higher = more cells (less growth inhibition / toxicity). The essentials: (§1)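 H1.0 nuclear intensity or cell number is expressed as percent of the plate control, with the median of replicates taken. HCC1569 and TDF cells were treated with compounds at 10 µM for 24 h at 37 °C, in triplicate, then fixed and immunostained for H1.0 with DAPI as a nuclear stain. HCC1569 values were smoothed to correct for positional effects.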

Assay [2] deals with TDF. Described as above. The essentials:
as §1

Assay [3] relates to TDF. As to the kind of experiment: H1.0 immunofluorescence intensity relative to DMSO (% of DMSO); higher = stronger H1.0 induction, active = 120 or more. The essentials:
as §1

The subject of assay [4] is HCC1569. Put plainly: H1.0 immunofluorescence intensity relative to DMSO (% of DMSO); higher = stronger H1.0 induction, active = 140 or more. A digest of the protocol:
as §1

Structures are written as SMILES. ± gives the standard deviation of the averaged measurements.
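For H1.0 immunofluorescence intensity relative to DMSO in this document: TDF is a line of transformed human dermal fibroblasts of mesenchymal origin.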
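For cell number relative to DMSO in this document: TDF denotes transformed human dermal fibroblasts of mesenchymal origin.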

Take `COC(=O)Nc1nc2ccc(C(=O)c3cccs3)cc2[nH]1` [Nocodazole]: the cell number was determined as 59.5 in the assay with HCC1569 [1] and 10.9 with TDF [2]. In addition, the H1.0 immunofluorescence intensity is 157 (active) in the assay with TDF [3] and 136 (inactive) with HCC1569 [4].
On to `CN1CCC(=C2c3ccccc3C=Cc3ccccc32)CC1` [Cyproheptadine], for which the figures for the cell number in the assay on HCC1569 [1] and with TDF [2] were 100 and 83.7, respectively. For the same molecule, the H1.0 immunofluorescence intensity with TDF [3] is 98.2 (inactive); with HCC1569 [4] it was 108 (inactive).
For `O.O=c1c(O)c(-c2ccc(O)cc2O)oc2cc(O)cc(O)c12` the same measures were 104, 94.5, 100 (inactive) and 98.8 (inactive).
For `COc1cc2nc(N3CCN(C(=O)C4CCCO4)CC3)nc(N)c2cc1OC.Cl` (centres undefined) [Terazosin hydrochloride] the same measures were 100, 95.1, 92.6 (inactive) and 102 (inactive).
For `CCN1C(=O)C=CC1=O` [N-Ethylmaleimide] the same measures were 102 ± 5.4, 97.2 ± 4.9, 96.6 (inactive) and 91.7 (inactive).
For the molecule `CC[N+](CC)(CC)CCOc1cccc(OCC[N+](CC)(CC)CC)c1OCC[N+](CC)(CC)CC` [Gallamine], the cell number worked out at 101 in the assay on HCC1569 [1] and 107 with TDF [2]. Also, the H1.0 immunofluorescence intensity is 93.8 (inactive) in the assay with TDF [3] and 104 (inactive) in the assay with HCC1569 [4].
In the case of `CCN(CC)CCCCN1c2ccccc2Oc2ccc(Cl)cc21.Cl`, the cell number was determined as 88.8 in the assay with HCC1569 [1] and 86.3 in the assay on TDF [2]. Besides, the H1.0 immunofluorescence intensity is 110 (inactive) in the assay on TDF [3] and 159 (active) in the assay with HCC1569 [4].
On to `Cn1cnc([N+](=O)[O-])c1Sc1ncnc2nc[nH]c12` [Azathioprine], for which the cell number was 99.15 ± 0.87 in the assay on HCC1569 [1] and 101.8 ± 0.74 with TDF [2]. The figures for the H1.0 immunofluorescence intensity in the assay with TDF [3] and in the assay on HCC1569 [4] were 94.9 (inactive) and 97.6 (inactive), respectively.
Consider `Cn1cnc2c1c(=O)[nH]c(=O)n2C` [Theobromine], for which the values for the cell number in the assay with HCC1569 [1] and with TDF [2] were 104 ± 3 and 99 ± 6.1, respectively. The H1.0 immunofluorescence intensity in the assay on TDF [3] was 96.4 (inactive); with HCC1569 [4] it was 95.9 (inactive).
For `CCCCCCCCCCCCCCCC(=O)O` [Hexadecanoic acid] the same measures were 97.3, 92.6, 104 (inactive) and 97.9 (inactive).
As to `Cl.Cl.Cl.Cl.NCCCNCCCCNCCCN` [Spermine tetrahydrochloride], the cell number with HCC1569 [1] was found to be 102; in the assay on TDF [2], 104. Besides, the H1.0 immunofluorescence intensity in the assay on TDF [3] is 92.3 (inactive); in the assay on HCC1569 [4], 86.7 (inactive).
As for `O=C(O)Cc1ccc(O)c(O)c1` [3,4-Dihydroxyphenylacetic acid], the figures for the cell number in the assay on HCC1569 [1] and with TDF [2] were 104 and 102, respectively. Further, the H1.0 immunofluorescence intensity was 95.9 (inactive) in the assay on TDF [3] and 96.6 (inactive) in the assay on HCC1569 [4].
On to `O=c1c(OC2OC(C(O)CO)C(O)C2O)c(-c2ccc(O)c(O)c2)oc2cc(O)cc(O)c12` (centres undefined) [Isoquercitrine], for which the cell number with HCC1569 [1] is 103; with TDF [2], 105. The results for the H1.0 immunofluorescence intensity in the assay with TDF [3] and in the assay on HCC1569 [4] were 102 (inactive) and 87.9 (inactive), respectively.
With `O=C(O)Cc1c[nH]c2ccc(O)cc12` [5-Hydroxyindolacetic acid], the figures for the cell number with HCC1569 [1] and with TDF [2] were 104 and 99.5, respectively. Moreover, the H1.0 immunofluorescence intensity in the assay on TDF [3] is 99.9 (inactive); in the assay with HCC1569 [4], 97.9 (inactive).
Turning to `CC(C)NCC(O)COc1ccc(CC(N)=O)cc1` (stereo not drawn) [R(+)-Atenolol], the cell number with HCC1569 [1] amounted to 98.9; with TDF [2], 109. Further, the H1.0 immunofluorescence intensity in the assay on TDF [3] is 90.9 (inactive); with HCC1569 [4] it was 95.4 (inactive).
Take `CN1CCc2cc3c(cc2C(=O)Cc2ccc4c(c2C1)OCO4)OCO3` [Protopine]: the cell number came out at 99.4 with HCC1569 [1] and 108 in the assay with TDF [2]. Further, the H1.0 immunofluorescence intensity was 97.6 (inactive) with TDF [3] and 92.4 (inactive) with HCC1569 [4].
With `O=C1Nc2cc(Br)ccc2C1=C1N=c2ccccc2=C1NO` [GSK-3 Inhibitor IX], the results for the cell number in the assay with HCC1569 [1] and in the assay with TDF [2] were 56.3 and 70.1, respectively. Also, the H1.0 immunofluorescence intensity in the assay on TDF [3] is 112 (inactive); in the assay on HCC1569 [4], 222 (active).
For `CC1(C)CCC(NC(=O)C(N)CCC(=O)O)CC1` (centres undefined) the same measures were 103, 111, 85.3 (inactive) and 91.7 (inactive).
Regarding `Cn1cc[nH]c1=S` [Methimazole], the cell number in the assay with HCC1569 [1] came out at 107; in the assay on TDF [2], 103. Further, the H1.0 immunofluorescence intensity in the assay with TDF [3] was 97.9 (inactive); with HCC1569 [4], 102 (inactive).
For `O=C1Nc2ccc(Br)cc2C1=Cc1cc2c([nH]1)CCCC2` [VEGF Receptor 2 Kinase Inhibitor II] the same measures were 94, 114, 76.2 (inactive) and 190 (active).
Regarding `Cc1cc2cc3c(C)cc(=O)oc3c(C)c2o1` [4,5',8-Trimethylpsoralen], the values for the cell number in the assay on HCC1569 [1] and with TDF [2] were 97.9 and 102, respectively. The H1.0 immunofluorescence intensity is 97.2 (inactive) with TDF [3] and 87.5 (inactive) in the assay with HCC1569 [4].
For `NC(=O)c1ccccc1` [Benzamide] the same measures were 98.5, 87.1, 99.2 (inactive) and 107 (inactive).
In the same order, the values of `CCSC(N)=Nc1ccc(C(F)(F)F)cc1.Cl` [TFPI hydrochloride] are 79.3, 90.8, 99.6 (inactive) and 132 (inactive).
Regarding `CCCCCC(=O)C=CC1C(O)CC(=O)C1CC=CCCCC(=O)O` (centres undefined) [15-keto-prostaglandin E2], the cell number was 100 in the assay with HCC1569 [1] and 108 in the assay on TDF [2]. The H1.0 immunofluorescence intensity was 89.3 (inactive) with TDF [3] and 90.9 (inactive) with HCC1569 [4].
For the molecule `CC(=O)NC(Cc1c[nH]c2ccccc12)C(=O)OCc1cc(C(F)(F)F)cc(C(F)(F)F)c1` (centres undefined), the cell number in the assay on HCC1569 [1] is 102; in the assay on TDF [2] it was 103. Further, the values for the H1.0 immunofluorescence intensity in the assay on TDF [3] and with HCC1569 [4] were 93.2 (inactive) and 90.8 (inactive), respectively.
For the molecule `COC(=O)[C@H](Cc1ccc([N+](=O)[O-])cc1)NC(=O)c1cccc2ccccc12` [methyl (2S)-2-(1-naphthoylamino)-3-(4-nitrophenyl)propanoate], the results for the cell number in the assay on HCC1569 [1] and in the assay with TDF [2] were 92.4 and 95, respectively. In addition, the H1.0 immunofluorescence intensity in the assay on TDF [3] is 100 (inactive); in the assay on HCC1569 [4], 101 (inactive).

Source of the values: the supplement of paper PMC7156485.
